Drawing on PubChem BioAssay AID1347426 (Functional Genomics Laboratory (NCATS/FGL), 2020), this text covers median seed-adjusted z-score for 108 sequences.

The whole screen tested about 31,000 sequences, of which about 1,400 (4.5%) were called active.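 The calls were made as follows: active = median seed-adjusted z-score above 1 or below -1; inactive = the rest.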 Many of the other results were omitted from the sample, so actives are more common in it than they were.

The nature of this experiment: Novel Modifiers of Survival Motor Neuron (SMN) Protein: Gene Identification via Genome-wide siRNA Screen.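 Also: luminescence tracks full-length SMN protein made from the SMN2 reporter.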 The note with it: HEK293T SMN2-luciferase reporter, siRNA knockdown, 72 h; actives lie on both sides. The procedure, abridged: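 Luciferase signal, proportional to full-length SMN made from an SMN2 cDNA reporter in stable HEK293T cells, was read 72 h after siRNA reverse transfection. Values were expressed as MAD scores after non-targeting-control normalization and log10 conversion; seed analysis flagged off-targets.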
A general note: In a reporter assay the amount or activity of a reporter protein is the signal.
As for GACCAGAUAUUUGCCUAUUTT against CYFIP1, the median seed-adjusted z-score was -0.377 (inactive).

For UGAUAAGGAUAACAAGAGATT against CAMP, the median seed-adjusted z-score is -0.622 (inactive).

For the sequence GAGAUUUGAUGAGAAGAGATT against MMP3, the median seed-adjusted z-score is 0.0592 (inactive).

As to CAACAUGCCCAUUCGCUUUTT against ADIPOQ, the median seed-adjusted z-score is 0.557 (inactive).

For GGAAGAUUCAGUUAACAUUTT against NUDT3, the median seed-adjusted z-score is 0.674 (inactive).

As to UGGACAACUUUGUACCUAATT against EBP, the median seed-adjusted z-score was 0.017 (inactive).

As to GGCUUGAGAGCUUACAUCATT against PPP2R5C, the median seed-adjusted z-score was 1.14 (active).

With GCCUUAUGUAUGCACAGAATT against HKR1, the median seed-adjusted z-score was -0.358 (inactive).

In the case of GCAUGCCCAUGAACAAAAATT against B3GNT1, the median seed-adjusted z-score is 0.0931 (inactive).

As to CAUUAAAGCAGCUACCAAUTT against PSMC3IP, the median seed-adjusted z-score is -0.0482 (inactive).

Turning to CGAAGCUAGUGGAACAGUATT against SF3A1, the median seed-adjusted z-score is -1.09 (active).

AGAUUAUCAUAUUGGGUGATT against RAB7B: the median seed-adjusted z-score is 0 (inactive).

Consider GGACUUACUAAAAGCUAAATT against CRKRS, for which the median seed-adjusted z-score was -1.16 (active).

Regarding CAACAACAGGUAUGAGAUATT against ACCN2, the median seed-adjusted z-score is -0.597 (inactive).

For the sequence GCAGACAAGUCAACCGUGATT against FRK, the median seed-adjusted z-score is -0.14 (inactive).

With GCAUUCAUCACUUCGAAAATT against BNC2, the median seed-adjusted z-score was -0.0556 (inactive).

Consider AGGAGAUUCUGAACAGGCUTT against GPR26, for which the median seed-adjusted z-score is -1.33 (active).

As to GAGAAAAUCUAUAUCCGGATT against NR2C2, the median seed-adjusted z-score is -0.498 (inactive).

Regarding CAAUACGAUUGGGACAUUATT against UXS1, the median seed-adjusted z-score was 0.25 (inactive).

Regarding GCUCAUAAAUGAGAAGCUATT against PCDHB16, the median seed-adjusted z-score is -0.523 (inactive).

For the sequence GCCUCUAAGAGCUGAGAGATT against PRSS33, the median seed-adjusted z-score was -0.588 (inactive).

For the sequence GCAAGGCAAUGCAAACGAATT against DDX43, the median seed-adjusted z-score is -0.452 (inactive).

In the case of GGUCAUGCAGAUUAUGUUATT against TUFM, the median seed-adjusted z-score was 1.07 (active).

Take GGGUUUUCAUUCAGAUGAATT against MLL4: the median seed-adjusted z-score was -0.259 (inactive).

With GGAAUUAUUACAAGGUAAATT against EIF3E, the median seed-adjusted z-score was 0.549 (inactive).

As to GCUAUUGAAAGUACACCUATT against NARG1, the median seed-adjusted z-score is -1.02 (active).

Turning to GGGCAUGUUUCGUACCGUUTT against MYH10, the median seed-adjusted z-score was 0.0877 (inactive).

Consider GAUUGUCAAUGGGUGUAUUTT against AOF1, for which the median seed-adjusted z-score was -0.211 (inactive).

In the case of ACAUGUGGGUGACGGUUUUTT against SRM, the median seed-adjusted z-score was 0 (inactive).

Turning to CCAUCCUUAGAGUUCCUUATT against SLC23A3, the median seed-adjusted z-score was -0.254 (inactive).

CUGUCGCUGUCUGACCAGATT against ESRRA: the median seed-adjusted z-score was -0.833 (inactive).

As for GGUUCUAUAGCAGACAAUATT against LOC81691, the median seed-adjusted z-score is -0.285 (inactive).

For GGAGUACCAUAGAUACAGATT against PPIG, the median seed-adjusted z-score was -0.0192 (inactive).

With GCCGUUUAAUACCCGAUGATT against RNF125, the median seed-adjusted z-score was 0.204 (inactive).

On to CAACUACAACUGUGAGAUUTT against SF3A3, for which the median seed-adjusted z-score is -2.1 (active).

As for CACCUUAACUUCAUCAACATT against SCN4A, the median seed-adjusted z-score was -0.681 (inactive).

For CAAUGUUUACUACAAUGAATT against TUBB2B, the median seed-adjusted z-score was 0.935 (inactive).

As for GCAUGGUAAUUUAUAGUUUTT against NGF, the median seed-adjusted z-score was -0.325 (inactive).

For the sequence GGAUCAAUGAGUUCUCCAUTT against FMOD, the median seed-adjusted z-score was -1.32 (active).

In the case of GUCUCGUAGUGUUAUGUCUTT against GBA2, the median seed-adjusted z-score was 0.143 (inactive).

Consider CCUCCGGAGAGAAAAAUGATT against NXF2, for which the median seed-adjusted z-score was -0.0513 (inactive).

As for CGCAAAAGGCUACCACGAATT against CD300LF, the median seed-adjusted z-score is -0.264 (inactive).

For UGGACAUUCUUGCACCCAATT against CHTF18, the median seed-adjusted z-score is 0.371 (inactive).

As for CAGUCUUCACUGACAACUATT against VIP, the median seed-adjusted z-score is 1.52 (active).

Take AGUUCUCGGAGGUGCUUAATT against CKB: the median seed-adjusted z-score is -0.236 (inactive).

Regarding CCACCGACGACAAUCUGUATT against ATP4A, the median seed-adjusted z-score is 0 (inactive).

On to CAACUUCUCCGUAGCAGAATT against AKT2, for which the median seed-adjusted z-score was 0 (inactive).

On to GCCUAUCAGGAUCCCAGCATT against RIN1, for which the median seed-adjusted z-score was -0.0694 (inactive).

CGUGGAAGGUGAGUAAUAATT against ZBTB40: the median seed-adjusted z-score is 0.187 (inactive).

Regarding GCAUAGCUCUCGAUAAGAATT against MYH4, the median seed-adjusted z-score was -1.8 (active).

For GGCUAUGCAGGUCCACUGUTT against DDR1, the median seed-adjusted z-score was -0.166 (inactive).

In the case of GUUUUGACCCUAUAGUUUATT against P2RY5, the median seed-adjusted z-score is 0.0278 (inactive).

Take CAUGAAUCCUUUACAGCAATT against RALB: the median seed-adjusted z-score was -0.534 (inactive).

For CCUCAGUUGGAGUUUCUAATT against TBCEL, the median seed-adjusted z-score was 0.567 (inactive).

For the sequence GGAAAUCUCGGAGAUCACATT against MLYCD, the median seed-adjusted z-score is -0.154 (inactive).

In the case of CGUGUUCAGUGGAAUCACATT against NPC1, the median seed-adjusted z-score was -0.195 (inactive).

In the case of GCUCCAUCCUUAUUCAACATT against ZIK1, the median seed-adjusted z-score was -0.0627 (inactive).

Consider CCAACAUCUGGAACGAAUATT against KCNT2, for which the median seed-adjusted z-score was 0.449 (inactive).

With UCAUCUACCUGAUGCGUAUTT against TAF6, the median seed-adjusted z-score was -1.36 (active).

Regarding CGAUAAACUCAGACCAGAATT against IDE, the median seed-adjusted z-score was -0.081 (inactive).

For GAUCUGUGGUUGCAAACGATT against TRMT1, the median seed-adjusted z-score is -0.224 (inactive).

As for GCACUUAAGGAAUGACAGATT against CDY2A, the median seed-adjusted z-score was 0.75 (inactive).

Take CAAGUAUAUUGAACGAGGATT against SLITRK4: the median seed-adjusted z-score is -0.015 (inactive).

Turning to GAGAUUACAUAAACGGAGATT against PARP11, the median seed-adjusted z-score is 0.192 (inactive).

Consider GGAUUCAUCCGGUCCAGAUTT against PEX5L, for which the median seed-adjusted z-score is 0.0982 (inactive).

As to CGUUAUUGUUAGCAACACUTT against ZNF280A, the median seed-adjusted z-score is -0.207 (inactive).

As for GCGUCAUGAUGUUCACCUATT against ITGB5, the median seed-adjusted z-score was -0.00882 (inactive).

As for CAAUGAGUAUGUGACGGAATT against UNC13A, the median seed-adjusted z-score is -2.1 (active).

For CUACAAAAGUUUUUCCAGATT against COX7A2L, the median seed-adjusted z-score was 0 (inactive).

Turning to CCUCCGUCCUGUUUAGGAATT against LCN2, the median seed-adjusted z-score is 0.123 (inactive).

Take GGAGAUACAUCACCGAGAATT against ELMO3: the median seed-adjusted z-score is -0.0898 (inactive).

For the sequence CGCGUUCUUCGAUAUGGUATT against PCDHGB6, the median seed-adjusted z-score is 0.34 (inactive).

Turning to GGAUUUGCCCUGACAAAAATT against ZRANB2, the median seed-adjusted z-score is 0.441 (inactive).

For the sequence CGACCAUUGGAGAUGUUAATT against SCML2, the median seed-adjusted z-score is -0.538 (inactive).

Consider CGGCUGAUGUUCUCGAAUUTT against BRD3, for which the median seed-adjusted z-score was 0.633 (inactive).

Turning to GUGGAACAAUUGUAACAGATT against ETF1, the median seed-adjusted z-score is -1.12 (active).

GAUUACUUCUUGACUAUCATT against OCRL: the median seed-adjusted z-score was -0.545 (inactive).

Take GACUCUGAAUGCUUGCUGUTT against MMS19: the median seed-adjusted z-score was 0.0142 (inactive).

As to CGGCUAUGACAAGUCAAUATT against PKDREJ, the median seed-adjusted z-score was 0.376 (inactive).

Regarding CGAACGAAGAAGAGCCGAATT against NFATC2, the median seed-adjusted z-score was 0.183 (inactive).

On to GCAGAAUUGGAGACGGAAATT against DNALI1, for which the median seed-adjusted z-score is 0.699 (inactive).

As to CAUCCAUUAUGACCUGCUATT against ACO2, the median seed-adjusted z-score is -1.57 (active).

Regarding CUUAAGAUCCCACACCUCATT against SLC39A4, the median seed-adjusted z-score is 0.0304 (inactive).

As to CUACAAGACAGGCAAUCUATT against IFI30, the median seed-adjusted z-score was 0.401 (inactive).

For the sequence GAGAGAAUCAUUACGAAAATT against MTMR2, the median seed-adjusted z-score is 0.495 (inactive).

GGCUACAAGUAGAGAGUUUTT against ESPL1: the median seed-adjusted z-score is 0.871 (inactive).

GUAUCUAAGAGAUAUGGAATT against ORC5L: the median seed-adjusted z-score is -0.126 (inactive).

With CCUGGAAACUACAAGCCCATT against SIRT3, the median seed-adjusted z-score was -0.341 (inactive).

Regarding CAAGACCGAGAGAACAAUATT against ENOX1, the median seed-adjusted z-score was 0.0694 (inactive).

For GGAUCGGAUGGAUAAGAAUTT against CTTN, the median seed-adjusted z-score was -0.314 (inactive).

For GGACUGUACAACACUCUGATT against TGFB3, the median seed-adjusted z-score is -0.354 (inactive).

Turning to GCCCAUAUUUCAUCGUGUATT against NPY, the median seed-adjusted z-score was -0.0606 (inactive).

Regarding GGUGUUUGAUAUUCGAAUUTT against USP40, the median seed-adjusted z-score was 0.00437 (inactive).

In the case of CGACGGUGGAAGACACCUATT against DIRAS2, the median seed-adjusted z-score was -1.25 (active).

CUACCAUUUUCAUCGAGGATT against FREM3: the median seed-adjusted z-score is -0.565 (inactive).

For GACCUUCCUAGUUUCCUGATT against GIPC1, the median seed-adjusted z-score is 0 (inactive).

With GUAUGUCGGGUAUACCGUUTT against RAD54L2, the median seed-adjusted z-score is -0.0646 (inactive).

With ACCGAGACCUCAAACCUGATT against PSKH1, the median seed-adjusted z-score was -2.03 (active).

With GCAGAGAUCUUUGUAGUCUTT against FTSJ3, the median seed-adjusted z-score is 0.437 (inactive).

As for CAUUUGGUCUAGACAGUUUTT against TDP1, the median seed-adjusted z-score is -0.352 (inactive).

As for CGGAAGCAGUUCCAACUUUTT against AKAP8, the median seed-adjusted z-score is -0.252 (inactive).

In the case of CAGGUCGACUGAUAGAUCATT against DDX42, the median seed-adjusted z-score was -2.13 (active).

Take CGUCCAUACUUACCUAAUUTT against UGT2A1: the median seed-adjusted z-score is 0.213 (inactive).

With GAGAAGGCCUAUUCAGACATT against ZBTB7C, the median seed-adjusted z-score is 0.447 (inactive).

Regarding CAUCCGAUCUGAUAGGUCUTT against EFEMP1, the median seed-adjusted z-score is 0.0157 (inactive).

Consider GAAUGGAGAGAGAAUUGAATT against B2M, for which the median seed-adjusted z-score was -0.367 (inactive).

As for GAAGGACAUGUACAAGAAATT against ITPKA, the median seed-adjusted z-score was -0.136 (inactive).

For AGAAGACUCUGGUAAUGUATT against WHSC1, the median seed-adjusted z-score is 1.17 (active).
